Where “and” joins values, the source holds several entries; their conditions need not be identical. Equal entries are not always repeated. The whole screen tested about 5,500 compounds, of which about 2,000 (36%) were called active. Not shown: some 18% with an inconclusive outcome. No stated cut-off is given here; in the data, active means normalized growth mostly below about 0.91 (no sharp cut-off); inconclusive means no clear call, values can overlap the other calls; inactive means mostly above about 0.92. The list shows a part of the results.
Experiment: chemical genetic growth profiling, strain panel (AID 1159580);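 further: tested at 20 µM; growth read once vehicle control cultures reached saturation at 30 °C; 1 = growth at the plate median or of vehicle wells; lower values mean less growth of the strain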
Settings: S. cerevisiae deletion strains, growth OD

Measured: normalized growth

CC1(C)O[C@H]2CC(=O)OC[C@]23[C@H]2CC[C@@]4(C)[C@H](c5ccoc5)OC(=O)[C@H]5O[C@]54[C@]2(C)C(=O)C[C@@H]13
inactive: locus YAL013W, strain DEP1, active compounds read low 1.02 | locus YAL021C, strain ccr4, active compounds read low 0.982 | locus YAL026C, strain drs2, active compounds read low 0.99 | locus YAL030W, strain snc1, active compounds read low 0.98 | locus YBL061C, strain skt5, active compounds read low 0.987 | locus YBR009C, strain hhf1, active compounds read low 0.968 | locus YBR023C, strain chs3, active compounds read low 0.995 | locus YBR171W, strain sec66, active compounds read low 0.964 | locus YBR229C, strain ROT2, active compounds read low 1.01 | locus YBR231C, strain swc5, active compounds read low 1 | locus YBR279W, strain paf1, active compounds read low 0.992 | locus YCL011C, strain gbp2, active compounds read low 0.98 | locus YCL016C, strain dcc1, active compounds read low 0.99 | locus YCL029C, strain bik1, active compounds read low 0.976 | locus YCL061C, strain MRC1, active compounds read low 0.974 | locus YCL069W, strain vba3, active compounds read low 0.969 | locus YCR088W, strain abp1, active compounds read low 0.984 | locus YDL005C, strain med2, active compounds read low 0.962 | locus YDL035C, strain GPR1, active compounds read low 1.02 | locus YDL040C, strain nat1, active compounds read low 0.984 | locus YDL074C, strain BRE1, active compounds read low 0.992 | locus YDL101C, strain DUN1, active compounds read low 0.985 | locus YDL134C, strain PPH21, active compounds read low 1.01 | locus YDL185W, strain tfp1, active compounds read low 0.962 | locus YDL192W, strain arf1, active compounds read low 0.988 | locus YDR001C, strain nth1, active compounds read low 0.984 | locus YDR069C, strain doa4, active compounds read low 0.989 | locus YDR101C, strain arx1, active compounds read low 0.998 | locus YDR137W, strain rgp1, active compounds read low 1.01 | locus YDR150W, strain NUM1, active compounds read low 0.994 | locus YDR159W, strain sac3, active compounds read low 0.99 | locus YDR162C, strain NBP2, active compounds read low 1.02 | locus YDR195W, strain ref2 0.967 | locus YDR297W, strain sur2, active compounds read low 1.01 | locus YDR318W, strain mcm21, active compounds read low 0.994 | locus YDR334W, strain swr1, active compounds read low 0.958 | locus YDR335W, strain msn5, active compounds read low 0.986 | locus YDR388W, active compounds read low 1.01 | locus YDR392W, strain spt3, active compounds read low 0.986 | locus YDR502C, strain sam2, active compounds read low 0.99 | locus YEL003W, strain gim4, active compounds read low 0.981 | locus YEL037C, strain rad23, active compounds read low 0.971 | locus YEL061C, strain CIN8 (second series), active compounds read low 0.991 | locus YEL061C, strain CIN8, active compounds read low 1 | locus YER015W, strain faa2, active compounds read low 0.989 | locus YER016W, strain bim1, active compounds read low 0.98 | locus YER110C, active compounds read low 0.975 | locus YER111C, strain swi4, active compounds read low 0.95 | locus YER155C, strain BEM2 (second series), active compounds read low 0.952 | locus YER155C, strain BEM2, active compounds read low 0.995 | locus YER167W, strain BCK2, active compounds read low 1 | locus YFR010W, strain ubp6, active compounds read low 0.986 | locus YGL078C, strain dbp3, active compounds read low 0.985 | locus YGL086W, strain mad1, active compounds read low 0.993 | locus YGL167C, strain pmr1, active compounds read low 0.975 | locus YGL173C, strain kem1, active compounds read low 0.982 | locus YGL227W, strain vid30, active compounds read low 0.987 | locus YGL240W, strain doc1, active compounds read low 0.962 | locus YGL248W, strain PDE1, active compounds read low 1.02 | locus YGL253W, strain hxk2, active compounds read low 1.01 | locus YGR135W, strain pre9, active compounds read low 1 | locus YGR229C, strain SMI1, active compounds read low 1.04 | locus YGR252W, strain gcn5, active compounds read low 1.07 | locus YHR013C, strain ard1, active compounds read low 0.95 | locus YHR027C, strain rpn1, active compounds read low 0.993 | locus YHR030C, strain SLT2, active compounds read low 1 and 1.01 | locus YHR079C, strain IRE1 (second series), active compounds read low 0.98 | locus YHR079C, strain IRE1, active compounds read low 1.03 | locus YHR094C, strain hxt1, active compounds read low 0.984 | locus YHR129C, strain ARP1, active compounds read low 1 | locus YHR142W, strain chs7, active compounds read low 0.973 | locus YHR200W, strain rpn10, active compounds read low 0.987 | locus YIL066C, strain RNR3, active compounds read low 1.02 | locus YIL073C, strain SPO22, active compounds read low 0.932 | locus YIL125W, strain kgd1, active compounds read low 0.997 | locus YIR030C, strain dcg1, active compounds read low 0.984 | locus YJL092W, strain hpr5, active compounds read low 0.962 | locus YJL095W, strain BCK1 (second series), active compounds read low 0.966 | locus YJL095W, strain BCK1, active compounds read low 0.985 and 1.03 | locus YJL115W, strain asf1, active compounds read low 0.95 | locus YJL129C, strain trk1, active compounds read low 0.973 | locus YJL134W, strain LCB3, active compounds read low 1 | locus YJL154C, strain vps35, active compounds read low 0.975 | locus YJL164C, strain tpk1, active compounds read low 0.986 | locus YJL166W, strain qcr8, active compounds read low 0.979 | locus YJL168C, strain set2, active compounds read low 0.989 | locus YJL187C, strain SWE1 (second series), active compounds read low 0.996 | locus YJL187C, strain SWE1, active compounds read low 0.967 | locus YJR043C, strain POL32, active compounds read low 1.05 | locus YJR066W, strain TOR1, active compounds read low 0.946 | locus YJR075W, strain HOC1, active compounds read low 0.989 | locus YKL009W, strain mrt4, active compounds read low 0.963 | locus YKL068W, active compounds read low 0.987 | locus YKL085W, strain MDH1 (second series), active compounds read low 0.992 | locus YKL085W, strain MDH1, active compounds read low 0.992 | locus YKL160W, strain elf1, active compounds read low 1 | locus YKR001C, strain vps1, active compounds read low 0.985 | locus YKR026C, strain gcn3, active compounds read low 0.998 | locus YKR091W, strain srl3, active compounds read low 0.98 | locus YLL001W, strain dnm1, active compounds read low 0.959 | locus YLL026W, active compounds read low 0.988 | locus YLL041C, strain sdh2, active compounds read low 0.97 | locus YLR027C, strain aat2, active compounds read low 0.965 | locus YLR039C, strain RIC1, active compounds read low 1.01 | locus YLR058C, strain SHM2, active compounds read low 1 | locus YLR102C, strain apc9, active compounds read low 0.983 | locus YLR113W, strain HOG1, active compounds read low 1.04 | locus YLR221C, strain rsa3, active compounds read low 1 | locus YLR258W, strain gsy2, active compounds read low 0.996 | locus YLR262C, strain YPT6 (second series), active compounds read low 1.01 | locus YLR262C, strain YPT6, active compounds read low 1 | locus YLR268W, strain sec22, active compounds read low 0.961 | locus YLR320W, strain mms22, active compounds read low 0.992 | locus YLR330W, strain CHS5, active compounds read low 0.998 | locus YLR342W, strain FKS1 (second series), active compounds read low 1.07 | locus YLR342W, strain FKS1, active compounds read low 0.975 | locus YLR357W, strain rsc2, active compounds read low 0.99 | locus YLR370C, strain arc18, active compounds read low 0.97 | locus YLR371W, strain rom2, active compounds read low 0.98 | locus YLR384C, strain iki3, active compounds read low 0.999 | locus YLR418C, strain cdc73, active compounds read low 0.994 | locus YML016C, strain PPZ1, active compounds read low 1.01 | locus YML032C, strain rad52, active compounds read low 1.01 | locus YML120C, strain ndi1, active compounds read low 0.969 | locus YML124C, strain tub3, active compounds read low 0.99 | locus YMR058W, strain fet3, active compounds read low 0.974 | locus YMR078C, strain ctf18, active compounds read low 0.982 | locus YMR125W, strain sto1, active compounds read low 0.985 | locus YMR129W, active compounds read low 0.99 | locus YMR205C, strain PFK2, active compounds read low 1.01 | locus YMR223W, strain ubp8, active compounds read low 0.994 | locus YMR231W, strain pep5, active compounds read low 0.981 | locus YMR263W, strain SAP30, active compounds read low 0.985 | locus YMR307W, strain GAS1, active compounds read low 1.04 | locus YNL067W, strain RPL9B, active compounds read low 0.961 | locus YNL071W, strain lat1, active compounds read low 0.995 | locus YNL128W, strain TEP1, active compounds read low 0.993 | locus YNL153C, strain GIM3, active compounds read low 0.994 | locus YNL183C, strain NPR1, active compounds read low 0.934 | locus YNL209W, strain ssb2, active compounds read low 0.979 | locus YNL233W, strain BNI4, active compounds read low 0.997 | locus YNL248C, strain rpa49, active compounds read low 0.979 | locus YNL250W, strain rad50, active compounds read low 0.932 | locus YNL271C, strain bni1, active compounds read low 0.987 | locus YNL298W, strain CLA4, active compounds read low 1 | locus YNL307C, strain MCK1, active compounds read low 0.983 | locus YNL322C, strain KRE1 (second series), active compounds read low 0.959 | locus YNL322C, strain KRE1, active compounds read low 0.997 | locus YNR049C, strain mso1, active compounds read low 0.956 | locus YNR052C, strain pop2, active compounds read low 0.994 | locus YOL006C, strain TOP1, active compounds read low 0.922 | locus YOL012C, strain htz1 0.665 | locus YOL147C, strain pex11, active compounds read low 0.998 | locus YOR001W, strain rrp6, active compounds read low 0.995 | locus YOR061W, strain CKA2, active compounds read low 1.01 | locus YOR069W, strain VPS5, active compounds read low 1 | locus YOR070C, strain gyp1, active compounds read low 0.992 | locus YOR080W, strain dia2, active compounds read low 0.961 | locus YOR083W, strain WHI5, active compounds read low 0.975 | locus YOR106W, strain vam3, active compounds read low 1.01 | locus YOR136W, strain idh2, active compounds read low 0.985 | locus YOR144C, strain elg1, active compounds read low 1.01 | locus YOR184W, strain ser1, active compounds read low 0.988 | locus YOR231W, strain MKK1, active compounds read low 1.04 | locus YOR265W, strain rbl2, active compounds read low 0.984 | locus YOR270C, strain vph1, active compounds read low 0.988 | locus YOR290C, strain snf2, active compounds read low 0.973 | locus YOR316C, strain cot1, active compounds read low 0.992 | locus YPL051W, strain arl3, active compounds read low 0.986 | locus YPL078C, strain atp4, active compounds read low 0.97 | locus YPL106C, strain sse1, active compounds read low 0.939 | locus YPL240C, strain hsp82, active compounds read low 0.992 | locus YPL256C, strain CLN2, active compounds read low 1.01 | locus YPR119W, strain clb2, active compounds read low 0.994 | locus YPR141C, strain kar3, active compounds read low 0.991 | locus YPR163C, strain tif3, active compounds read low 1 | locus YPR167C, strain met16, active compounds read low 0.989 | strain wtn01, active compounds read low 0.974
active: locus YBR021W, strain FUR4, active compounds read low 1.21 [resistant]

Source: PubChem BioAssay AID1159580 (chemical genetic matrix, 2015)
